Bioassay records: PubChem BioAssay, National Center for Advancing Translational Sciences (NCATS)
RORg inh: inhibitors of mouse ROR gamma transcriptional activity; P51450; Drosophila S2 Gal4-RORgamma UAS-luciferase reporter, 20 h; Potency, µM (series often up to 53.6 µM), most hits filed as inhibitors; 310,000 tested, 5.4% active; AID 2551; note: nearly all actives have a fitted effect of over 60% in size
Target sequence (P51450 whole entry, looked up, the tested form may be a part): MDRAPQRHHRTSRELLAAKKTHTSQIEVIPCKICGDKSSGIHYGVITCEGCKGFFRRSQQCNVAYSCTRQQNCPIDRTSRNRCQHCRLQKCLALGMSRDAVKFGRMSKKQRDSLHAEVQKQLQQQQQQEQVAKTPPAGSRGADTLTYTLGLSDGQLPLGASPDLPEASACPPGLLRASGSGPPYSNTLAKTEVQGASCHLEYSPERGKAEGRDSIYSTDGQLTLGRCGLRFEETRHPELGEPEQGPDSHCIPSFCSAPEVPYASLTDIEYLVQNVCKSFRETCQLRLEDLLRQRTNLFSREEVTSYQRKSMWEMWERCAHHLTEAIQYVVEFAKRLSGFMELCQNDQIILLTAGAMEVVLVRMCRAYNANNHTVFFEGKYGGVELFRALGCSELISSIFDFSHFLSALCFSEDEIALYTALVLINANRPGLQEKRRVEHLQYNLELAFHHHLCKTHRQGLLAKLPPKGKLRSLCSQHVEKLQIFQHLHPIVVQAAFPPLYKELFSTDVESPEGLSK
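In this cell-based reporter format, copper sulfate (700 uM final) drives Gal4–ROR gamma fusion expression from a metallothionein promoter in Drosophila Schneider cells; compounds preincubated 1 hr, reporter read after 20 hr at ambient temperature.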
ELG1 DNA repair: ELG1-dependent DNA repair inhibition; 330,000 tested, 2.3% active; AID 504467; HEK293T ELG1-luciferase reporter, luminescence, 16 h; DNA damage induced by 5-fluorouridine; Potency, µM (series often up to 46.1 µM), actives largely listed as inhibitors; note: nearly all actives have a fitted effect of over 55% in size
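Overnight (16 hr) co-exposure of 2,000 cells/well to 5-fluorouridine and compound at 37 °C preceded detection. Luciferase was quantified via ONE-Glo luminescence; loss of signal denotes inhibition.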
IL1B secr inh: inhibitors of inflammasome signaling (IL-1 beta secretion) | THP-1 LPS/ATP IL-1B secretion, AlphaLISA, 16 h; stronger effect = lower value | AID 743279 | activity change, % at 57.5 µM | 360,000 tested, 4.7% active; in the data active = activity change below about -50%; inconclusive = mostly about -30% to -49%
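Secreted IL-1B measured by AlphaLISA bead assay after 16 h compound exposure of THP-1 cells; compounds (final up to 57.5 uM) added 1 h before LPS (250 ng/mL) and ATP (1.25 mM) stimulation; lower signal means less secretion.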
DT40 TDP1 no CPT: qHTS for Inhibitors of human tyrosyl-DNA phosphodiesterase 1 (TDP1): qHTS in cells in absence of CPT. DT40 Tdp1-/- hTDP1 cells, no CPT, ATP luminescence, 48 h. Potency, µM (highest dose often 46.2 µM), hits mostly inhibitors. 420,000 tested, 15% active. AID 686978, 2013; note: nearly all actives have a fitted effect of over 55% in size
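Growth kinetics read by CellTiter-Glo luminescence after ≥48 hr at 37 °C. Cells: DT40 Tdp1-/- stably carrying human TDP1, 400 per well, compound exposure in the absence of CPT (DMSO vehicle).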
DT40 TDP1 CPT: DT40-hTDP1 cell growth loss with CPT | chicken DT40 Tdp1-/-;hTDP1 cells + 20 nM CPT, ATP luminescence, 48 h | Potency, µM (highest dose often 46.2 µM), usual class: inhibitors | 420,000 tested, 12% active | AID 686979; note: nearly all actives have a fitted effect of over 55% in size
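Chicken DT40 Tdp1-/- cells stably complemented with human TDP1 were seeded at 400 cells/well in medium containing 20 nM camptothecin, exposed to pin-transferred compounds, and grown at 37 °C for at least 48 hr. Viability was read as ATP luminescence.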
Gal4-VP16 FLuc: inhibits Gal4-VP16 luciferase reporter, ROR gamma counter-screen; Drosophila S2 Gal4-VP16 UAS-luciferase, luminescence, 20 h; 310,000 tested, 3.5% active; Potency, µM (doses to about 53.6 µM), actives largely listed as inhibitors;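 note: Gal4-VP16 expression switched on by copper sulfate through the metallothionein promoter; nearly all actives have a fitted effect of over 50% in size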
Each line names hits and unclear results; the compound was inactive in the other large screens. Sampled rows, rich in hits. Any-hit rate of the full collection: about 21%. Unless noted, calls come from the whole dose curve; as a rule, active = well fitted curve in the direction sought with a large enough effect; inconclusive = small, poorly fitted or top-dose-only effect, or another doubt; inactive = no such curve, though single readings can be large; an effect the other way counts as inactive or inconclusive.

CCN1C(=O)[C@@H]2[C@@H](c3ccc(-c4ccc(F)cc4)c(OC)c3)N3CCCC[C@@]3(C(=O)OC)[C@@H]2C1=O	ELG1 DNA repair inconclusive, DT40 TDP1 no CPT 16µM, DT40 TDP1 CPT 16µM (no result: RORg inh, Gal4-VP16 FLuc)
O=[N+]([O-])c1cc(Cl)ccc1Sc1cccc2cccnc12	none
Cc1cccc(N2C(=O)CN(Cc3ccccc3)C2=S)c1	none
Fc1ccc(NC(=S)NC2CCCCC2)c(F)c1F	RORg inh 8.9µM, ELG1 DNA repair inconclusive, DT40 TDP1 no CPT 21µM, DT40 TDP1 CPT 21µM, Gal4-VP16 FLuc 7.1µM
Cc1[nH]n(-c2ccc([N+](=O)[O-])cc2)c(=O)c1C=NCCc1ccc(S(N)(=O)=O)cc1	DT40 TDP1 no CPT inconclusive, DT40 TDP1 CPT inconclusive
Cc1ccc(Cl)cc1NC(=O)Nc1nnc(N(C)Cc2ccccc2)s1	DT40 TDP1 no CPT 23.1µM, DT40 TDP1 CPT 20.6µM (no result: RORg inh, ELG1 DNA repair, IL1B secr inh, Gal4-VP16 FLuc)
CCC(C)Sc1nnc(CNC(=O)C23CC4CC(CC(C4)C2)C3)n1C1CCCCC1 (configuration not stated)	RORg inh 11.2µM, IL1B secr inh inconclusive, DT40 TDP1 no CPT inconclusive, DT40 TDP1 CPT inconclusive, Gal4-VP16 FLuc inconclusive
CCCN1CNc2c(c(=O)[nH]c(=S)n2CCc2ccccc2C)C1	none (no result: RORg inh, ELG1 DNA repair, IL1B secr inh, Gal4-VP16 FLuc)
O=[N+]([O-])c1ccc(Sc2ccncn2)c([N+](=O)[O-])c1	IL1B secr inh -80, DT40 TDP1 no CPT 0.65µM, DT40 TDP1 CPT 1µM (no result: RORg inh, ELG1 DNA repair, Gal4-VP16 FLuc)
CC(CNC(=O)c1ccccc1Cl)NC(=O)c1ccccc1Cl (configuration not stated)	none (no result: RORg inh, ELG1 DNA repair, IL1B secr inh, Gal4-VP16 FLuc)
COCCNc1nc(-c2ccccc2C(F)(F)F)nc2ccccc12	none (no result: ELG1 DNA repair, IL1B secr inh)
CN(Cc1cccc(F)c1)C(=O)Cc1ccc(S(=O)(=O)N2CCOCC2)s1	DT40 TDP1 no CPT inconclusive (no result: RORg inh, Gal4-VP16 FLuc)
OC[C@H]1O[C@@H]2O[C@H]3[C@H](O)[C@@H](O)[C@@H](O[C@H]4[C@H](O)[C@@H](O)[C@@H](O[C@H]5[C@H](O)[C@@H](O)[C@@H](O[C@H]6[C@H](O)[C@@H](O)[C@@H](O[C@H]7[C@H](O)[C@@H](O)[C@@H](O[C@H]8[C@H](O)[C@@H](O)[C@@H](O[C@H]1[C@H](O)[C@H]2O)O[C@@H]8CO)O[C@@H]7CO)O[C@@H]6CO)O[C@@H]5CO)O[C@@H]4CO)O[C@@H]3CO	none (no result: ELG1 DNA repair, IL1B secr inh)
CCOCCn1c(N2CCCN(C)CC2)nc2ccccc21	none (no result: ELG1 DNA repair, IL1B secr inh)
Cc1snc(SCC(=O)N/N=C(\N)COc2ccc(F)cc2)c1C#N	RORg inh 2.51µM, DT40 TDP1 no CPT inconclusive, Gal4-VP16 FLuc 4.47µM
Cc1nnc(N(Cc2ccco2)C(=O)c2cccc(C#N)c2)s1	RORg inh 13µM, DT40 TDP1 no CPT inconclusive, DT40 TDP1 CPT inconclusive
CCOc1cc(-c2cc(-c3ccc(C)cc3)nc(N)c2C#N)ccc1O	ELG1 DNA repair 16.4µM, DT40 TDP1 no CPT 20.6µM, DT40 TDP1 CPT inconclusive
CCCN1C(=O)/C(=C/c2c(N3CCNC(=O)C3CC(=O)OCC)nc3c(C)cccn3c2=O)SC1=S (configuration not stated)	ELG1 DNA repair 5.8µM, DT40 TDP1 no CPT 16µM, DT40 TDP1 CPT 18µM
COc1ccccc1CNc1nc(-c2ccoc2)nc2ccccc12	RORg inh inconclusive, DT40 TDP1 no CPT 25.9µM, DT40 TDP1 CPT 14.6µM, Gal4-VP16 FLuc inconclusive (no result: ELG1 DNA repair, IL1B secr inh)
COc1ccc(OCC(=O)NC2CC(=O)N(c3ccc4c(c3)OCCO4)C2)cc1 (configuration not stated)	none (no result: RORg inh, ELG1 DNA repair, IL1B secr inh, Gal4-VP16 FLuc)
